# Article PMC8384837, “Expanding the binding specificity for RNA recognition by a PUF domain”
# Numbering of substitutions follows the chain as printed.
# Key:
# Assay in all cases: yeast three-hybrid, YBZ-1, SC-Leu-His + 0.5 mM 3-AT, 4 days
# Conditions in all cases: tags: N-Gal4 AD-HA kept; label: inside an RPR1-promoter hybrid RNA with tandem MS2 sites; ssRNA
# [1] = target: PUM1 PUF domain R3-EWL (Homo sapiens, UniProt Q14671 828-1176, C935E;R936W;Q939L)
# Summary of the method: (§1)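 The interaction score is the logarithmic change in variant frequency from input to selection. It uses log2, with a pseudocount of 1 for absent variants, and frequencies came from PCR-amplified, Illumina-sequenced repeat regions. The libraries were Pumilio-1 PUF domains randomized at the three base-contacting residues per repeat, co-expressed with matching RNA elements in strain YBZ-1 (LexA–MS2 coat fusion, HIS3 reporter). Plating lasted four days on SC-Leu (input) or SC-Leu-His + 0.5 mM 3-AT (selection).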
# [2] = target: PUM1 PUF domain R5-GIR (Homo sapiens, UniProt Q14671 828-1176, C1007G;R1008I;Q1011R)
# Summary of the method: as §1
# [3] = target: T1, PUM1 PUF domain R6-TFK (Homo sapiens, UniProt Q14671 828-1176, N1043T;Y1044F;Q1047K)
# T1 sequence: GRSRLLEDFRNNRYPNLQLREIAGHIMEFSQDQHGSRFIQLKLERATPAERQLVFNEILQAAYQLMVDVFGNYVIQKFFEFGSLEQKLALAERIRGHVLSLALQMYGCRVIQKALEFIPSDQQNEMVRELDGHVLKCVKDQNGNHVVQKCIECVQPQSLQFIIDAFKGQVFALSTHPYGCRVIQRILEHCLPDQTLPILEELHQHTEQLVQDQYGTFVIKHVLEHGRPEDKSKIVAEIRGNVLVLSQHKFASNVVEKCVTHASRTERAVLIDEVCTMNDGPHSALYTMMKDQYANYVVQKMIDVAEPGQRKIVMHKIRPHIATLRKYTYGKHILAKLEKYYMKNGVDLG
# Summary of the method: as §1
# [4] = target: T2, PUM1 PUF domain R6-HFF (Homo sapiens, UniProt Q14671 828-1176, N1043H;Y1044F;Q1047F)
# T2 sequence: T1 sequence with T216H, K220F
# Summary of the method: as §1
# [5] = target: PUM1 PUF domain R4-VLY (Homo sapiens, UniProt Q14671 828-1176, N971V;H972L;Q975Y)
# Summary of the method: as §1
# [6] = target: T3, PUM1 PUF domain R6-AWE (Homo sapiens, UniProt Q14671 828-1176, N1043A;Y1044W;Q1047E)
# T3 sequence: T1 sequence with T216A, F217W, K220E
# Summary of the method: as §1
# [7] = target: PUM1 PUF domain R8-YYF (Homo sapiens, UniProt Q14671 828-1176, N1122Y;Q1126F)
# Summary of the method: as §1
# [8] = target: PUM1 PUF domain R1-NLV (Homo sapiens, UniProt Q14671 828-1176, S863N;R864L;Q867V)
# Summary of the method: as §1
# [9] = target: PUM1 PUF domain R1-HFK (Homo sapiens, UniProt Q14671 828-1176, S863H;R864F;Q867K)
# Summary of the method: as §1
# [10] = target: PUM1 PUF domain R2-IWE (Homo sapiens, UniProt Q14671 828-1176, N899I;Y900W;Q903E)
# Summary of the method: as §1
sequence,measurement,setting,value
GGCUAGAACUAGUGGAUCCCCCGGCGCCCGGCGGCUCGAGCCCGGGUAAGUGUAAAUAGUCUGCAUGCCGCCGGGCGCCAUGCCUGCAGGUCGACUCUAGAAAACAUG,binding signal,[1],5.03 log2 enrichment (interaction score)
same,binding signal,[2],2.43 log2 enrichment (interaction score)
same,binding signal,[3],7.02 log2 enrichment (interaction score)
same,binding signal,[4],4.43 log2 enrichment (interaction score)
same,binding signal,[5],4.53 log2 enrichment (interaction score)
GGCUAGAACUAGUGGAUCCCCCGGCGCCCGGCGGCUCGAGCCCGGGUAAGUGGAAAUAGUCUGCAUGCCGCCGGGCGCCAUGCCUGCAGGUCGACUCUAGAAAACAUG,binding signal,[6],4.11 log2 enrichment (interaction score)
GGCUAGAACUAGUGGAUCCCCCGGCGCCCGGCGGCUCGAGCCCGGGUAAGCGUAAAUAGUCUGCAUGCCGCCGGGCGCCAUGCCUGCAGGUCGACUCUAGAAAACAUG,binding signal,[7],5.85 log2 enrichment (interaction score)
GGCUAGAACUAGUGGAUCCCCCGGCGCCCGGCGGCUCGAGCCCGGGUAAGUGAAAAUAGUCUGCAUGCCGCCGGGCGCCAUGCCUGCAGGUCGACUCUAGAAAACAUG,binding signal,[6],7.15 log2 enrichment (interaction score)
same,binding signal,[3],2.81 log2 enrichment (interaction score)
GGCUAGAACUAGUGGAUCCCCCGGCGCCCGGCGGCUCGAGCCCGGGUAAGUGUAAAUUGUCUGCAUGCCGCCGGGCGCCAUGCCUGCAGGUCGACUCUAGAAAACAUG,binding signal,[8],2.72 log2 enrichment (interaction score)
GGCUAGAACUAGUGGAUCCCCCGGCGCCCGGCGGCUCGAGCCCGGGUAAGUGUAAAUCGUCUGCAUGCCGCCGGGCGCCAUGCCUGCAGGUCGACUCUAGAAAACAUG,binding signal,[9],2.71 log2 enrichment (interaction score)
GGCUAGAACUAGUGGAUCCCCCGGCGCCCGGCGGCUCGAGCCCGGGUAAGUGUAAUUAGUCUGCAUGCCGCCGGGCGCCAUGCCUGCAGGUCGACUCUAGAAAACAUG,binding signal,[1],4.51 log2 enrichment (interaction score)
GGCUAGAACUAGUGGAUCCCCCGGCGCCCGGCGGCUCGAGCCCGGGUAAGUGUCAAUAGUCUGCAUGCCGCCGGGCGCCAUGCCUGCAGGUCGACUCUAGAAAACAUG,binding signal,[2],4.37 log2 enrichment (interaction score)
GGCUAGAACUAGUGGAUCCCCCGGCGCCCGGCGGCUCGAGCCCGGGUAAGUGUAAAAAGUCUGCAUGCCGCCGGGCGCCAUGCCUGCAGGUCGACUCUAGAAAACAUG,binding signal,[10],4.65 log2 enrichment (interaction score)
GGCUAGAACUAGUGGAUCCCCCGGCGCCCGGCGGCUCGAGCCCGGGUAAGUGUUAAUAGUCUGCAUGCCGCCGGGCGCCAUGCCUGCAGGUCGACUCUAGAAAACAUG,binding signal,[2],1.6 log2 enrichment (interaction score)
